Compound activity deposited in PubChem BioAssay by National Center for Advancing Translational Sciences (NCATS).
The sample as a whole holds a higher share of hits than the screen did.
SARS PLpro yeast: SARS-CoV PLP inhibition in yeast; S. cerevisiae expressing SARS-CoV PLpro, growth rescue; Potency, µM (doses to about 32.9 µM), actives largely listed as activators; 0.19% of 330,000 active; AID 485353; calls by dose curve; also: nearly all actives have a fitted effect of over 55% in size
CHX counter: affects cycloheximide protein synthesis inhibition readout, counter-screen; cell reporter, cycloheximide protein synthesis inhibition counterscreen; max response, %; 12% of 300,000 active; AID 2314; in the data active = max response mostly above about 13%, no sharp cut-off; inactive = mostly below about 14%; also: read at 38.3 µM for the half of the compounds with a filed dose
NS1 inh: inhibitors of influenza NS1 protein function; Potency, µM (titrated, usually from 46.1 µM); 0.4% of 270,000 active; calls by dose curve; also: actives are rising curves; nearly all actives have a fitted effect of over 50% in size
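Compounds were scored for reversing the slow growth caused by influenza A NS1 in S. cerevisiae, measured by optical density at 600 nm. Assay medium contained 2% galactose at pH 6.0; NS1-free yeast of the same strain were the positive control.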
TbPYK inhibitor: T. brucei pyruvate kinase inhibition | Q57TT1 | TbPYK enzyme, Kinase-Glo Plus ATP luminescence, 45 min | Potency, µM (top dose mostly 76.8 µM), usual class: inhibitors | 0.12% of 410,000 active | AID 624173; also: nearly all actives have a fitted effect of over 50% in size
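T. brucei PYK with substrate was exposed to pin-transferred compounds across a concentration series, then started with 130 uM ADP (final). After 45 min at room temperature, Kinase-Glo Plus luminescence was read, normalized and curve-fitted.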
LmPK inhibitor: LmPK (Leishmania mexicana) enzyme inhibition; Q27686; purified LmPK, Kinase-Glo ATP luminescence, 1 h; Potency, µM (top dose mostly 57.5 µM), most hits filed as inhibitors; 0.37% of 290,000 active
Target sequence (Q27686 whole entry, looked up): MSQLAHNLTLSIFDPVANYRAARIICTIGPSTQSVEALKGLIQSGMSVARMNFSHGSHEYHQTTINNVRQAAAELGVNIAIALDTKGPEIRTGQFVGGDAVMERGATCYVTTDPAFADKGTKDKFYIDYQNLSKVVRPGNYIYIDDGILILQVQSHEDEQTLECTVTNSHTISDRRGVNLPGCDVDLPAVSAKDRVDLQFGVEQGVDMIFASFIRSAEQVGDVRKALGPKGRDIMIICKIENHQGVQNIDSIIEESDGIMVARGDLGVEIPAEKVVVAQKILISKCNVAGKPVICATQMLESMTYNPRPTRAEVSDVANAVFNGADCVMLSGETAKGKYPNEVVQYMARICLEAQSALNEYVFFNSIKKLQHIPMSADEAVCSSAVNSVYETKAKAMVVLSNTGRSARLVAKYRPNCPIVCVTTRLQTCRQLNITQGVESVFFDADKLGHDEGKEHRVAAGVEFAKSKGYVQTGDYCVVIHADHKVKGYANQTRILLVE
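Screened at intermediate enzyme activity to detect both inhibitors and activators: LmPK at 0.1 nM, with a 0.5 nM enzyme column as activation reference. PEP 0.5 mM, ADP 0.1 mM; ATP detected by luminescence after 1 h.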
Shiga toxin inh: inhibitors of Shiga toxin in Vero cells; Vero cells, Shiga toxin protein synthesis inhibition reporter; inhibition, % at 38.7 µM; 9.2% of 290,000 active; in the data active = inhibition mostly above about 28%, no sharp cut-off; inactive = mostly below about 43%
Of the large screens only hits and unclear results are named; the others gave an inactive call. Unless noted, calls follow the shape of the dose curve; as a rule, active = well fitted curve in the direction sought with a large enough effect; inconclusive = small, poorly fitted or top-dose-only effect, or another doubt; inactive = no such curve, though single readings can be large; an effect the other way counts as inactive or inconclusive.

C[C@H](CO)N1C[C@H](C)[C@@H](CN(C)S(=O)(=O)c2ccccc2)Oc2ccc(NS(=O)(=O)c3cccs3)cc2C1=O	none (no result: CHX counter, NS1 inh, LmPK inhibitor, Shiga toxin inh)
O=C1CNC(=O)/C(=C\c2ccc(F)cc2)N1	none
CC(NC(=O)CCCN1C(=O)CCn2nc(-c3cn(C)c4ccccc34)cc21)c1ccccc1 (centres undefined)	none (no result: SARS PLpro yeast, CHX counter, NS1 inh, LmPK inhibitor, Shiga toxin inh)
O=C(Nc1nc(-c2ccccc2)cs1)C1CCCCN1S(=O)(=O)c1ccccc1 (centres undefined)	none
Cc1ccc(C)c(N2CCN(C(=O)Cn3c(-c4cccs4)cc4ccccc43)CC2)c1	none (no result: SARS PLpro yeast, CHX counter, NS1 inh, LmPK inhibitor, Shiga toxin inh)
Cc1ccc([N+](=O)[O-])c(OCCN2CCCCCC2)c1	none
COC(=O)c1cnn(-c2ccc(C)c(C)c2)c1-n1cccc1	CHX counter 20
CC(=O)N1CCCc2cc(S(=O)(=O)N3CCC(C(=O)NCc4cccc(C)c4)CC3)ccc21	none (no result: SARS PLpro yeast, CHX counter, NS1 inh, LmPK inhibitor, Shiga toxin inh)
CN(C)c1ccc(-c2nnn(CC(=O)NCc3ccc4c(c3)OCO4)n2)cc1	CHX counter 28 (no result: NS1 inh)
C/C(N)=C(/C#N)C(=O)COC(=O)c1cc(-c2ccc(Br)cc2)nc2ccccc12	CHX counter 13
Cc1ccc(NC(=O)C2CCCN2S(=O)(=O)c2ccc3c(c2)CCCC(=O)N3)cc1C (centres undefined)	none (no result: SARS PLpro yeast, CHX counter, NS1 inh, LmPK inhibitor, Shiga toxin inh)
CC(=O)NC(C)(c1ccccc1)c1nc(-c2cccc(F)c2)cs1 (centres undefined)	none (no result: SARS PLpro yeast, CHX counter, NS1 inh, LmPK inhibitor, Shiga toxin inh)
COc1nc(-c2ccc(C)cc2)ccc1-c1noc(-c2ccco2)n1	CHX counter 28, Shiga toxin inh 70
CCN(CCCNC(=O)c1nn(-c2ccc(OC)cc2)c(=O)c2c1c1ccccc1n2C)c1cccc(C)c1	none (no result: SARS PLpro yeast, CHX counter, NS1 inh, LmPK inhibitor, Shiga toxin inh)
CCCOc1ccc(-c2nnc(-c3ccco3)o2)cc1	CHX counter 51
CCOC(=O)Cc1ccc(Nc2nc(NCc3cccs3)nc3ccsc23)cc1	none (no result: SARS PLpro yeast, CHX counter, NS1 inh, LmPK inhibitor, Shiga toxin inh)
Cc1cc(C(=O)COC(=O)C2=NNC(=O)CC2)c(C)n1-c1ccccc1	CHX counter 29, Shiga toxin inh 38
CCCCN(C(=O)c1cc(CN2C(=O)c3ccccc3C2=O)ccc1OC)c1c(N)n(CC(C)C)c(=O)[nH]c1=O	none (no result: SARS PLpro yeast, CHX counter, NS1 inh, LmPK inhibitor, Shiga toxin inh)
CS(=O)(=O)NNC(=O)c1cc2cc3ccccc3nc2s1	Shiga toxin inh 53 (no result: NS1 inh)
Cc1ccc(C(=O)N2CCCC(N3CCN(c4cccc(C(F)(F)F)c4)CC3)C2)s1 (centres undefined)	NS1 inh inconclusive
CCc1ccc(N2CSC3=C(C#N)C(c4cccs4)CC(=O)N3C2)cc1 (centres undefined)	CHX counter 15, TbPYK inhibitor inconclusive
CN(C)S(=O)(=O)c1ccc(C(=O)Nc2ccccc2F)cc1	none
Cn1c(=O)c2[nH]c([C@@H]3CC(=O)C[C@H](c4nc5c([nH]4)c(=O)n(C)c(=O)n5C)N3)nc2n(C)c1=O	none (no result: SARS PLpro yeast, CHX counter, TbPYK inhibitor, LmPK inhibitor, Shiga toxin inh)
CC1=C(C(=O)N2CCN(c3ccc(Cl)cc3)CC2)C2(CCC(C)CC2)OC1=O (centres undefined)	none (no result: SARS PLpro yeast, CHX counter, NS1 inh, LmPK inhibitor, Shiga toxin inh)
Cc1ccc(CN(C)C(=O)c2cccc(S(=O)(=O)N3CCc4ccccc4C3)c2)o1	TbPYK inhibitor inconclusive (no result: CHX counter, NS1 inh, LmPK inhibitor, Shiga toxin inh)
Cc1cccc(N(CC(=O)Nc2ccccc2C(F)(F)F)S(=O)(=O)c2ccccc2)c1C	none (no result: SARS PLpro yeast, CHX counter, NS1 inh, LmPK inhibitor, Shiga toxin inh)
COc1ccc(/C=N/NC(=O)c2ccn[nH]2)cc1COc1ccc(F)cc1	CHX counter 21
COc1cc(/C=C2\C=CC(=O)O2)cc(OC)c1	CHX counter 18
COc1ccc(CNC(=O)CSc2nc3ccc(OC)cc3[nH]2)cc1	none
CN(C(=O)CSc1nnc(-c2ccco2)o1)C1CCCCC1	none
CCOC(=O)C1CCN(C(=O)CNC(=O)c2nn(-c3ccc(OC)c(OC)c3)c(=O)c3ccccc23)CC1	CHX counter 21
O=C(N[C@@H](Cc1ccccc1)C(=O)OCc1ccccc1)c1nc[nH]c1C(=O)N1CCc2ccccc2C1	CHX counter 18
Cc1ccc(OCc2ccc(Br)cc2)c([N+](=O)[O-])n1	CHX counter 56, Shiga toxin inh 84 (no result: TbPYK inhibitor)
O=C(Cn1c(-c2ccccc2)c[n+]2ccsc12)c1ccc([N+](=O)[O-])cc1	CHX counter 21, Shiga toxin inh 71
COc1ccc(-c2csc(NC(=O)COC(=O)c3ccco3)n2)cc1	CHX counter 50, Shiga toxin inh 43
COc1ccc(Cl)cc1N1C(=O)CN(Cc2cc(OC)c(OC)c(OC)c2)C1=S	none
Cc1c(NC(=O)Cc2noc3ccccc23)cccc1[N+](=O)[O-]	none (no result: NS1 inh)
O=C(Nc1cccc(Cl)c1)c1cc(-c2ccco2)on1	CHX counter 31, Shiga toxin inh 56
CCC(CC)C(=O)Nc1ccc(-c2cn3cccnc3n2)cc1	CHX counter 14, Shiga toxin inh 31
N/C(=N\OC(=O)COc1ccccc1Cl)c1ccc(Cl)cc1	CHX counter 15, Shiga toxin inh active
